Measurements as given in PubChem BioAssay (Tox21).
Several values for one entry are separate records, joined by “and”; a condition that tells them apart may be missing. Equal values may be shown once. Records with an inconclusive call do not appear. Activity calls are given as the source filed them. Calls come from the whole dose curve; as a rule, active = well fitted curve in the direction sought with a large enough effect in the repeat runs; inconclusive = weak or mixed curves; inactive = no such curve, though single readings can be large; an effect the other way counts as inactive or inconclusive.

system: not listed separately; test: Caspase-3/7 induction in HepG2 cells by small molecules, qHTS cell viability counter screen (AID 1346981); conditions: CellTiter-Fluor fluorescence, 17 h; series mostly up to 92.4 µM; note: nearly all actives have a fitted effect of over 30% in size; note: potency is the fitted concentration of half-maximal effect
Outline: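 Multiplexed with the caspase-3/7 assay: HepG2 cells, 16 hr compound treatment, CellTiter-Fluor viability detection by fluorescence.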
% is set by controls: 0 for no effect and ±100 for the full control effect.

Compound	Potency	activity change, negative = cytotoxicity
O=[N+]([O-])c1ccc(O)cc1C(F)(F)F	43.3 µM (active)	
CC(C)(C)CC(C)(C)c1ccc(Nc2ccc(C(C)(C)CC(C)(C)C)cc2)cc1		3.23% [at 8.39 µM] (inactive)
Cc1ccc(N/N=c2\c(=O)cc/c(=N\Nc3ccc(S(=O)(=O)O)cc3)c2=O)c(C)c1	54.5 µM (active)	
[Cl][Pt-2]([Cl])([Cl])[Cl]	inactive	
NC(=O)c1cccc([N+](=O)[O-])c1	inactive	
OC[C@H]1O[C@H](O[C@H]2O[C@H](CO)[C@@H](O)[C@H](O)[C@H]2O)[C@H](O)[C@@H](O)[C@@H]1O	inactive	
CCCCCC(C)OC(=O)COc1ccc(Cl)c2cccnc12 (stereo not drawn)	inactive	
Cc1cc(C(C)(C)C)c(O)c(C)c1Cn1c(=O)n(Cc2c(C)cc(C(C)(C)C)c(O)c2C)c(=O)n(Cc2c(C)cc(C(C)(C)C)c(O)c2C)c1=O	inactive	
O=S(=O)(O)c1ccccc1/C=C/c1ccc(-c2ccc(/C=C/c3ccccc3S(=O)(=O)O)cc2)cc1	inactive	

target: Nuclear receptor subfamily 1 group I member 2 (Homo sapiens) (UniProt O75469); test: Human pregnane X receptor (PXR) small molecule agonists, qHTS assay (AID 1346982); conditions: PXR-Luc HepG2, CYP3A4 luciferase reporter, 24 h; series mostly up to 92.4 µM; note: nearly all actives have a fitted effect of over 35% in size; note: potency is the fitted concentration of half-maximal effect
Sequence (O75469 whole entry, looked up): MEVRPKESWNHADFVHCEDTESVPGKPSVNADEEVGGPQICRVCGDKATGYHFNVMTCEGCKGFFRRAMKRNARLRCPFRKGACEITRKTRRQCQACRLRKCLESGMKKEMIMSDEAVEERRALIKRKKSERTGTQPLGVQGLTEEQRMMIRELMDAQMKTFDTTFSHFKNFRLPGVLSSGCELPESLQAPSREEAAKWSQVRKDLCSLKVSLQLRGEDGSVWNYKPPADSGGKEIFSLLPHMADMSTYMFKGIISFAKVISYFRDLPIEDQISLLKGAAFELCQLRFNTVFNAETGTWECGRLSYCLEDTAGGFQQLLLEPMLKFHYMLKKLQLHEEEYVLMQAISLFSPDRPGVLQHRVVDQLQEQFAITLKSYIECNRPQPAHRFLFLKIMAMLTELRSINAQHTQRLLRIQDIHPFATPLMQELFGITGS
Outline: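 We seeded PXR-Luc HepG2 cells in assay medium containing 5% charcoal-stripped FBS, added compounds 5 hr later, incubated 24 hr, and read luminescence with ONE-Glo reagent.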

Compound	Potency	activation
C#C[C@]1(OC(C)=O)CC[C@H]2[C@@H]3CCC4=C/C(=N/O)CC[C@@H]4[C@H]3CC[C@@]21CC	29.8 µM (active)	
COC(=O)C1=C(C)NC(C)=C(C(=O)OCCN2CCN(C(c3ccccc3)c3ccccc3)CC2)C1c1cccc([N+](=O)[O-])c1 (stereo not drawn)	inactive	
O=C1CCc2cc(OCCCCc3nnnn3C3CCCCC3)ccc2N1	13.3 µM (active)	
CCC(C)(CCC(C)C)C(=O)[O][Sn]([CH3])([CH3])[O]C(=O)C(C)(CC)CCC(C)C (stereo not drawn)	inactive	
C=CCn1c(=O)n(CC=C)c(=O)n(CC=C)c1=O	inactive	
c1ccc(SSc2ccccc2)cc1	27.5 µM (active)	
Nc1ccc(Oc2ccc(Cl)cc2)cc1	33.6 µM (active)	
CC(C(=O)O)c1ccc2c(c1)[nH]c1ccc(Cl)cc12 (stereo not drawn)	inactive	
C#C[C@]1(OC(C)=O)CC[C@H]2[C@@H]3CCC4=C[C@@H](OC(C)=O)CC[C@@H]4[C@H]3CC[C@@]21C	29.8 µM (active)	
OC12N=C(c3ccccc3)SC1Cc1cc(Cl)ccc12 (stereo not drawn)	10.9 µM (active)	
C=CC(=O)Nc1cc2c(Nc3ccc(F)c(Cl)c3)ncnc2cc1OCCCN1CCOCC1	10.6 µM (active)	
CCN1C(=O)c2ccccc2C1Nc1ccc(OCCN2CCCCC2)cc1 (stereo not drawn)	1.68 µM (active)	
CNC(=O)c1ccccc1Sc1ccc2c(/C=C/c3ccccn3)n[nH]c2c1	0.376 µM (active)	
CCc1oc2ccccc2c1C(=O)c1cc(I)c(O)c(I)c1	inactive	
O=C(/C=C/c1ccc(O)c(O)c1)O[C@@H](C(=O)O)[C@@H](OC(=O)/C=C/c1ccc(O)c(O)c1)C(=O)O	inactive	
CN1CCN(Cc2cc(-c3ccc4[nH]c(=O)oc4c3)co2)[C@@H](c2ccc(F)cc2)C1	10.5 µM (active)	
CC(C)(C)CC(C)(C)c1ccc(Nc2ccc(C(C)(C)CC(C)(C)C)cc2)cc1		4.4% [at 8.39 µM] (inactive)
[Cl][Pt-2]([Cl])([Cl])[Cl]	inactive	
NC(=O)c1cccc([N+](=O)[O-])c1	inactive	
Cc1ccc(O)c(O)c1	59.4 µM (active)	
Cc1cc(C)c(/C=C2\C(=O)Nc3ccccc32)[nH]1	inactive	
OC[C@H]1O[C@H](O[C@H]2O[C@H](CO)[C@@H](O)[C@H](O)[C@H]2O)[C@H](O)[C@@H](O)[C@@H]1O	inactive	
CN1CCCCC1CCN1c2ccccc2Sc2ccc(S(C)=O)cc21 (stereo not drawn)	4.73 µM (active)	
CCCCCC(C)OC(=O)COc1ccc(Cl)c2cccnc12 (stereo not drawn)	24.3 µM (active)	
CCOC(=O)c1ccc(C2CCC(NC[C@H](O)COc3ccc(O)c(NS(C)(=O)=O)c3)CC2)cc1 (stereo partly drawn)	inactive	
O=S(=O)(O)c1ccccc1/C=C/c1ccc(-c2ccc(/C=C/c3ccccc3S(=O)(=O)O)cc2)cc1	inactive	

target: Nuclear receptor subfamily 1 group I member 2 (Rattus norvegicus) (UniProt Q9R1A7); test: Rat pregnane X receptor (rPXR) activation by small molecules, qHTS assay (AID 1346983); conditions: rPXR luciferase reporter cells, One-Glo luminescence, 24 h; hits give high values; note: nearly all actives have a fitted effect of over 20% in size
Sequence (Q9R1A7 whole entry, looked up): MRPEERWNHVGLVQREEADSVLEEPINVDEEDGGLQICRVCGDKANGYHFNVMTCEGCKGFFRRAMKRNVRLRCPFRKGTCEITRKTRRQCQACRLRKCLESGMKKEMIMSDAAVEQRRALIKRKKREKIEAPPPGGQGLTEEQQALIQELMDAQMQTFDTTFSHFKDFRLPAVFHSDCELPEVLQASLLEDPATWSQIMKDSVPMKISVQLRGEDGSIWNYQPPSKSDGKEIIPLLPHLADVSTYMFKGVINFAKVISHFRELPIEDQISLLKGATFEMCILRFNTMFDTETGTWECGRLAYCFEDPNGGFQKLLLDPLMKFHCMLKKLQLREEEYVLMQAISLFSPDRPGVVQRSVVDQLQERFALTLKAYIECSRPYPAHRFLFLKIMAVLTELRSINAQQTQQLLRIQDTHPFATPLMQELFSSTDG
Outline: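 Luminescent readout (One-Glo luciferase, 30 min room temperature) followed 24 hr compound treatment at 37 C of rPXR cells plated 2,000 per well and preincubated 5hr; qHTS format with compounds delivered in DMSO.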

Compound	max activation
C#CC1(O)CC[C@H]2[C@@H]3CCC4=CCCC[C@@H]4[C@H]3CC[C@@]21C (stereo partly drawn)	-0.183% (inactive)
COc1cccc2c1C(=O)c1c(O)c3c(c(O)c1C2=O)C[C@@](O)(C(C)=O)C[C@@H]3O[C@H]1C[C@H](N)[C@H](O)[C@H](C)O1	-7.89% (inactive)
CC(C(=O)O)c1ccc2c(c1)[nH]c1ccc(Cl)cc12 (stereo not drawn)	-1.86% (inactive)
C#C[C@]1(OC(C)=O)CC[C@H]2[C@@H]3CCC4=C[C@@H](OC(C)=O)CC[C@@H]4[C@H]3CC[C@@]21C	3.89% (inactive)
CCc1oc2ccccc2c1C(=O)c1cc(I)c(O)c(I)c1	-8.05% (inactive)
Cc1cc(C)c(/C=C2\C(=O)Nc3ccccc32)[nH]1	-0.232% (inactive)
CN1CCCCC1CCN1c2ccccc2Sc2ccc(S(C)=O)cc21 (stereo not drawn)	-2.96% (inactive) and -0.765% (inactive)

target: Nuclear receptor subfamily 1 group I member 2 (Homo sapiens) (UniProt O75469); test: CYP3A4 induction through human pregnane X receptor (PXR) by small molecules, qHTS assay (AID 1346984); conditions: DPX-2 HepG2 PXR, CYP3A4-luciferin luminescence, 24 h; series mostly up to 46.1 µM; note: nearly all actives have a fitted effect of over 40% in size; note: potency is the fitted concentration of half-maximal effect
Outline: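 qHTS, concentration-response format: HepG2 DPX-2 line, PXR/CYP3A4-luc. Exposure 24 h, 37C. Substrate Luciferin-IPA 3uM final, 3 h. Detection One-Glo, 30 min RT.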

Compound	Potency
C#C[C@]1(OC(C)=O)CC[C@H]2[C@@H]3CCC4=C/C(=N/O)CC[C@@H]4[C@H]3CC[C@@]21CC	inactive
COC(=O)C1=C(C)NC(C)=C(C(=O)OCCN2CCN(C(c3ccccc3)c3ccccc3)CC2)C1c1cccc([N+](=O)[O-])c1 (stereo not drawn)	inactive
CC(C(=O)O)c1ccc2c(c1)[nH]c1ccc(Cl)cc12 (stereo not drawn)	inactive
C#C[C@]1(OC(C)=O)CC[C@H]2[C@@H]3CCC4=C[C@@H](OC(C)=O)CC[C@@H]4[C@H]3CC[C@@]21C	inactive
CCc1oc2ccccc2c1C(=O)c1cc(I)c(O)c(I)c1	25.1 µM (active)
CN1CCCCC1CCN1c2ccccc2Sc2ccc(S(C)=O)cc21 (stereo not drawn)	inactive
